Results published in PubChem BioAssay (EPA / NIEHS).
Where “and” joins values, the source holds several entries; their conditions need not be identical. Equal values may be shown once. More than one record can exist for a structure, and the calls need not agree. Calls of active or inactive are those of the source. The calls were made as follows: active = hit-call score of the fitted dose curve at least 0.9, where 1 is the maximum; inactive = score below 0.9.

Columns and labels:
Details in all cases: mRNA level, 48 h; actives raise or lower the signal
[1] = read-out: Apolipoprotein A-V (APOA5) gene, APOA5 (gene 116519); test: LTEA_HepaRG_APOA5: Life Technologies and Expression Analysis (LTEA) Assay for Apolipoprotein A-V (APOA5) gene using HepaRG (AID 2283474)
How it was run: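 Differentiated HepaRG cells in serum-free induction medium, exposed 48 h in duplicate to eight half-log concentrations topping at 100 uM (0.5% DMSO). APOA5 mRNA by Fluidigm TaqMan qRT-PCR, normalized to ACTB, GAPDH and POLR2A; bidirectional fit versus DMSO.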

[2] = read-out: Bcl-2 (BID) gene, BID (gene 637); test: LTEA_HepaRG_BID: Life Technologies and Expression Analysis (LTEA) Assay for Bcl-2 (BID) gene using HepaRG (AID 2283476)
How it was run: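 Gain or loss of BID expression is fitted relative to 0.5% DMSO vehicle. Human HepaRG liver cells received a 48 h chemical exposure over an eight-point concentration range.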

[3] = read-out: Cytochrome P450 (CYP24A1), CYP24A1 (gene 1591); test: LTEA_HepaRG_CYP24A1: Life Technologies and Expression Analysis (LTEA) Assay for Cytochrome P450 (CYP24A1) using HepaRG (AID 2283478)
How it was run: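 HepaRG cells plated 48 h, then exposed in duplicate in serum-free induction medium for 48 h to 8-point half-log series from 100 uM in 0.5% DMSO. CYP24A1 mRNA by Fluidigm qRT-PCR, normalized to ACTB, GAPDH, POLR2A; bidirectional fit versus DMSO.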

[4] = read-out: Cytochrome P450 (CYP1A2), CYP1A2 (gene 1544); test: LTEA_HepaRG_CYP1A2: Life Technologies and Expression Analysis (LTEA) Assay for Cytochrome P450 (CYP1A2) using HepaRG (AID 2283479)
How it was run: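 Differentiated human HepaRG cells in serum-free induction medium exposed 48 hours in duplicate to 8 half-log concentrations from 100 uM, 0.5% DMSO. CYP1A2 mRNA quantified by qRT-PCR, normalized to ACTB, GAPDH and POLR2A; bidirectional fitting versus DMSO.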

[5] = read-out: cysteine-aspartic acid protease (CASP8), CASP8 (gene 841); test: LTEA_HepaRG_CASP8: Life Technologies and Expression Analysis (LTEA) Assay for cysteine-aspartic acid protease (CASP8) using HepaRG (AID 2283480)
How it was run: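 HepaRG, 48 h exposure, duplicate wells; 8 conc, half-log from 100 uM, 0.5% DMSO. Serum-free induction medium. CASP8 mRNA by TaqMan qRT-PCR, norm. ACTB/GAPDH/POLR2A; gain/loss fitted vs DMSO.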

[6] = read-out: Cytochrome P450 (CYP2B6), CYP2B6 (gene 1555); test: LTEA_HepaRG_CYP2B6: Life Technologies and Expression Analysis (LTEA) Assay for Cytochrome P450 (CYP2B6) using HepaRG (AID 2283481)
How it was run: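 Differentiated human HepaRG cells in serum-free induction medium, dosed in duplicate for 48 h over 8 half-log concentrations topping at 100 uM (0.5% DMSO). CYP2B6 mRNA measured by TaqMan qRT-PCR, normalized to ACTB, GAPDH, POLR2A; bidirectional fit versus DMSO.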

[7] = read-out: Cytochrome P450 2C19 (Homo sapiens) (UniProt P33261); test: LTEA_HepaRG_CYP2C19: Life Technologies and Expression Analysis (LTEA) Assay for CYP2C19 using HepaRG (AID 2283482)
How it was run: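 Differentiated HepaRG cells in serum-free induction medium exposed 48 h in duplicate, 8 concentrations from 100 uM by half-log steps in 0.5% DMSO. CYP2C19 mRNA measured by TaqMan qRT-PCR, normalized to ACTB, GAPDH, POLR2A. Bidirectional fit versus DMSO.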

CYP2C8 (gene 1558) = test: LTEA_HepaRG_CYP2C8: Life Technologies and Expression Analysis (LTEA) Assay for CYP2C8 using HepaRG (AID 2283483)
How it was run: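 CYP2C8 mRNA induction or loss, by qRT-PCR normalized to ACTB/GAPDH/POLR2A, is read in HepaRG cells after 48 h treatment. Concentrations run from 100 uM down in half-log dilutions, with 0.5% DMSO as vehicle and baseline.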

Caspase-3 (Homo sapiens) = Caspase-3 (Homo sapiens) (UniProt P42574); test: LTEA_HepaRG_CASP3: Life Technologies and Expression Analysis (LTEA) Assay for cysteine-aspartic acid protease (CASP3) using HepaRG (AID 2283477)
Caspase-3 (Homo sapiens), sequence (P42574 whole entry, looked up): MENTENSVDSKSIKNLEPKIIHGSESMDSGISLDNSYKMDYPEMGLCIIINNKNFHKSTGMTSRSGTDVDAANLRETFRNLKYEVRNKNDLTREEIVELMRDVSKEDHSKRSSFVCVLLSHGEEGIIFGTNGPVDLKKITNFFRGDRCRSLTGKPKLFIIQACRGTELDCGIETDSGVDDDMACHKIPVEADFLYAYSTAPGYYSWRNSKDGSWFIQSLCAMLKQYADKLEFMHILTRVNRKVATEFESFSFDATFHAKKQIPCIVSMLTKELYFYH
How it was run: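 Differentiated HepaRG cells, plated 48 h, were treated in duplicate in serum-free induction medium for 48 h with eight half-log concentrations up to 100 uM in 0.5% DMSO. CASP3 mRNA measured by qRT-PCR, normalized to ACTB, GAPDH, POLR2A.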

[8] = read-out: Apoptosis regulator Bcl-2 (Homo sapiens) (UniProt P10415); test: LTEA_HepaRG_BCL2: Life Technologies and Expression Analysis (LTEA) Assay for Bcl-2 gene using HepaRG (AID 2283475);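 also: BCL2 transcript by TaqMan qRT-PCR normalised to ACTB GAPDH and POLR2A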
How it was run: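 Expression change of BCL2 mRNA in HepaRG after 48 h dosing, quantified by TaqMan qRT-PCR against three endogenous controls. Concentration-response used eight points up to 100 uM, vehicle 0.5% DMSO.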

Apoptosis regulator Bcl-2 (Homo sapiens), sequence (P10415 whole entry, looked up): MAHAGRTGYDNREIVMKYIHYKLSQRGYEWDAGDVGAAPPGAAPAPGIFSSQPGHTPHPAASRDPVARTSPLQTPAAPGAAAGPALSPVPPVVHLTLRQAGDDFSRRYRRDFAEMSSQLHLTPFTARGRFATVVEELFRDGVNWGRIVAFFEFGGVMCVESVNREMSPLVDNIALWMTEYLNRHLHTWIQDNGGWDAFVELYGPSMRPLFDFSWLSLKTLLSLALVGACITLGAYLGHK
Cytochrome P450 2C19 (Homo sapiens), sequence (P33261 whole entry, looked up): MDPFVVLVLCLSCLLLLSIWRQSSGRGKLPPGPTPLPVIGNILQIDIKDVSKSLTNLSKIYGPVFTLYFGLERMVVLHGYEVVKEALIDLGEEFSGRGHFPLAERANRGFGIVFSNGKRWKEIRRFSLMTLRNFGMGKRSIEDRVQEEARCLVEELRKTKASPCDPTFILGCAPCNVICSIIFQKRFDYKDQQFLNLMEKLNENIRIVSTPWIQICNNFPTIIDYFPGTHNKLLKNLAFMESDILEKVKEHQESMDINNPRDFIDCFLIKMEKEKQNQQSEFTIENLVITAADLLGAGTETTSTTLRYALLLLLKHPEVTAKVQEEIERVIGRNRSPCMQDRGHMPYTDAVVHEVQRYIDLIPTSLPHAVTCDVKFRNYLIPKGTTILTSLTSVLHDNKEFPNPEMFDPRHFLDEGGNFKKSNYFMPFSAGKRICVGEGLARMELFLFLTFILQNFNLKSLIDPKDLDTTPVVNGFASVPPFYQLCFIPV

Compound | outcome [1] | outcome [2] | outcome [3] | AC50 [4] | outcome [5] | outcome [6] | outcome [7] | outcome (CYP2C8 (gene 1558)) | outcome (Caspase-3 (Homo sapiens)) | outcome [4] | AC50 [1] | AC50 [8] | AC50 [6] | AC50 [7] | AC50 (CYP2C8 (gene 1558)) | outcome [8] | AC50 [2] | AC50 [5]
COP(=S)(OC)Oc1nc(Cl)c(Cl)cc1Cl | inactive | inactive | inactive | 66.5 µM (active) | inactive | inactive | inactive | inactive |  |  |  |  |  |  |  |  |  | 
Cc1c(F)c(F)c(COC(=O)C2C(/C=C(\Cl)C(F)(F)F)C2(C)C)c(F)c1F (centres undefined) | inactive | inactive | inactive |  | inactive | inactive | inactive | inactive | inactive | inactive |  |  |  |  |  |  |  | 
O=C(O)c1nc(Cl)ccc1Cl | inactive | inactive | inactive | 50 µM (active) | inactive | inactive | inactive | inactive | inactive | inactive |  |  |  |  |  |  |  | 
CC(C)Oc1cc(-n2nc(C(C)(C)C)oc2=O)c(Cl)cc1Cl |  | inactive | inactive |  | inactive |  |  |  |  |  | 32.4 µM (active) | 81.1 µM (active) | 90.5 µM (active) | 1.44 µM (active) | 86.3 µM (active) |  |  | 
CO/C=C(/C(=O)OC)c1ccccc1Oc1cc(Oc2ccccc2C#N)ncn1 |  | inactive | inactive | 84.5 µM (active) and 65.9 µM (active) and 66.5 µM (active) | inactive |  |  |  |  |  | 91.8 µM (active) and 78 µM (active) and 74.3 µM (active) | 86.3 µM (active) and 85.9 µM (active) and 86.9 µM (active) | 75.2 µM (active) and 72.2 µM (active) and 71.5 µM (active) | 84.1 µM (active) and 83.3 µM (active) and 82.3 µM (active) | 79.9 µM (active) and 79.2 µM (active) and 78.1 µM (active) |  |  | 
CS/C(C)=N/OC(=O)N(C)SN(C)C(=O)O/N=C(\C)SC | inactive | inactive | inactive |  | inactive | inactive | inactive | inactive | inactive | inactive |  |  |  |  |  |  |  | 
CCOP(=S)(OCC)SCn1c(=O)oc2cc(Cl)ccc21 | inactive | inactive | inactive | 75.3 µM (active) | inactive |  | inactive | inactive |  |  |  |  | 17.7 µM (active) |  |  | inactive |  | 
CC(C)C1(C)N=C(c2nc3ccccc3cc2C(=O)O)NC1=O (centres undefined) | inactive | inactive | inactive | 28.7 µM (active) | inactive |  |  | inactive | inactive |  |  |  | 6.39 µM (active) | 14.1 µM (active) |  | inactive |  | 
COc1cnc(OC)n2nc(NS(=O)(=O)c3c(OCC(F)F)cccc3C(F)(F)F)nc12 | inactive | inactive | inactive |  | inactive |  |  | inactive | inactive | inactive |  |  | 6.02 µM (active) | 10.8 µM (active) |  |  |  | 
CCCCC(CC)COC(=O)c1ccccc1C(=O)OCC(CC)CCCC (centres undefined) | inactive | inactive | inactive | 50 µM (active) | inactive |  | inactive | inactive | inactive |  |  |  | 19 µM (active) |  |  | inactive |  | 
COC(=O)N(OC)c1ccccc1COc1ccn(-c2ccc(Cl)cc2)n1 |  |  | inactive | 12.4 µM (active) |  |  |  |  |  |  | 3.56 µM (active) | 89.9 µM (active) | 78.1 µM (active) | 77.8 µM (active) | 77.9 µM (active) |  | 75.3 µM (active) | 80.1 µM (active)
CCCN(CCC)c1c([N+](=O)[O-])cc(S(N)(=O)=O)cc1[N+](=O)[O-] | inactive | inactive | inactive | 87.5 µM (active) | inactive |  |  | inactive |  | inactive |  |  | 11.1 µM (active) and 11.9 µM (active) and 10.7 µM (active) | 8.44 µM (active) and 84.8 µM (active) and 8.78 µM (active) |  |  |  | 83.3 µM (active) and 79.5 µM (active)
CCNc1nc(Cl)nc(NC(C)C)n1 | inactive | inactive | inactive | 50 µM (active) | inactive |  |  |  |  |  |  |  | 2.34 µM (active) | 15.2 µM (active) | 31.5 µM (active) |  |  | 
N#CC(CCc1ccc(Cl)cc1)(Cn1cncn1)c1ccccc1 (centres undefined) |  | inactive | inactive | 85.6 µM (active) | inactive |  |  |  | inactive |  | 50 µM (active) |  | 50 µM (active) | 76.1 µM (active) | 73.7 µM (active) |  |  | 
CN(C)C(=S)SSC(=S)N(C)C | inactive | inactive | inactive |  | inactive |  | inactive | inactive |  | inactive |  |  | 50 µM (active) |  |  | inactive |  | 
CCON=C(CC)C1=C(O)CC(c2c(C)cc(C)cc2C)CC1=O (centres undefined) | inactive | inactive | inactive |  | inactive |  |  |  | inactive | inactive |  |  | 29.5 µM (active) | 23.5 µM (active) | 50 µM (active) |  |  | 
COC(=O)c1ccccc1C(=O)OC | inactive | inactive | inactive |  | inactive | inactive | inactive | inactive | inactive | inactive |  |  |  |  |  |  |  | 
